# Source: PubChem BioAssay (NCI)
# The panel holds about 79,000 compounds, 15% with a hit somewhere; the sample as a whole holds those more often. Values without a mark were called inactive. Calls of active or inactive are those of the source. Cut-off read from the data, not from the text of the source: active = growth inhibition above about 70%; inactive = the rest.
# Legend:
# [1] = NCI Yeast Anticancer Drug Screen. Data for the rad50 strain (AID 155);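 note: 0% = growth of vehicle-only cultures of the same strain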; details: S. cerevisiae rad50 strain growth inhibition, stronger effect = higher value
# Procedure, shortened: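 Growth of the mutant yeast was measured after compound exposure and referenced to vehicle-treated cultures.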
# [2] = NCI Yeast Anticancer Drug Screen. Data for the mec2-1 strain (AID 157); details: S. cerevisiae mec2-1 strain, stronger effect = higher value
# Procedure, shortened: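 Readout is yeast growth inhibition, normalised to vehicle-treated controls, in the mec2-1 strain exposed to compound.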
# [3] = NCI Yeast Anticancer Drug Screen. Data for the sgs1 mgt1 strain (AID 161);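 note: 0% = growth of cultures given vehicle only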; details: S. cerevisiae sgs1 mgt1 strain, stronger effect = higher value
# Procedure, shortened: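 Percent growth inhibition was derived by comparing compound-exposed mutant yeast with vehicle-exposed cultures. The strain carries alterations in DNA damage repair.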
# [4] = NCI Yeast Anticancer Drug Screen. Data for the bub3 strain (AID 167); details: S. cerevisiae bub3 mutant strain, stronger effect = higher value
# Procedure, shortened: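 Whole-cell yeast assay. The mutant strain was incubated with compounds, and growth inhibition was determined by comparison with vehicle-treated cells.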
# [5] = NCI Yeast Anticancer Drug Screen. Data for the mlh1 rad18 strain (AID 175); details: S. cerevisiae mlh1 rad18 strain growth inhibition, stronger effect = higher value
# Procedure, shortened: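 Test agents were incubated with a yeast strain of defined genotype (DNA damage repair defect). Inhibition of growth was derived by comparison with vehicle-exposed cultures.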
# [6] = NCI Yeast Anticancer Drug Screen. Data for the cln2 rad14 strain (AID 165);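 note: 0% = growth equal to vehicle treated cultures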; details: S. cerevisiae cln2 rad14 strain, stronger effect = higher value
# Procedure, shortened: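 Relative to vehicle controls, growth inhibition of compound-treated cln2 rad14 yeast was recorded.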
# [7] = at 5.0 µM (retest, dose inferred, filed as 0.5)
# [8] = at 50.0 µM (retest, dose inferred, filed as 5.0)
Structure (SMILES),"growth inhibition [1, 7]","growth inhibition [1, 8]",growth inhibition ([1]; at 50.0 µM),"growth inhibition [2, 7]","growth inhibition [2, 8]",growth inhibition ([2]; at 50.0 µM),"growth inhibition [3, 7]","growth inhibition [3, 8]",growth inhibition ([3]; at 50.0 µM),"growth inhibition [4, 7]","growth inhibition [4, 8]",growth inhibition ([4]; at 50.0 µM),"growth inhibition [5, 7]","growth inhibition [5, 8]",growth inhibition ([5]; at 50.0 µM),"growth inhibition [6, 7]","growth inhibition [6, 8]",growth inhibition ([6]; at 50.0 µM)
O=C([CH-]C(=O)c1ccccc1)c1ccccc1.O=C([CH-]C(=O)c1ccccc1)c1ccccc1.O=C([CH-]C(=O)c1ccccc1)c1ccccc1.[Cl-].[Hf+4],38%,95% (active),88% (active),37%,96% (active),90.2% (active),50%,95% (active),91.8% (active),64%,95% (active),90.8% (active),46%,94% (active),87.9% (active),,,
C#CCN1C(=O)N(CC#C)C(=O)C(CC#C)(C(CC=C)c2ccccc2)C1=O (centres undefined),1%,96% (active),57.3%,2%,97% (active),26.6%,-1%,97% (active),66.5%,,,,-23%,97% (active),53.4%,16%,95% (active),58.5%
CC(=O)[O-].O=C([CH-]C(=O)c1ccccc1)c1ccccc1.O=C([CH-]C(=O)c1ccccc1)c1ccccc1.[Dy+3],44%,99% (active),91.5% (active),35%,99% (active),93.2% (active),44%,100% (active),93.4% (active),57%,96% (active),92.1% (active),50%,98% (active),91.3% (active),,,
CCC[CH2][Sn]([CH2]CCC)([CH2]CCC)[O]C(=O)C(OC)c1ccccc1 (centres undefined),100% (active),100% (active),90.5% (active),100% (active),100% (active),91.3% (active),99% (active),99% (active),91% (active),99% (active),99% (active),88.7% (active),100% (active),100% (active),89.4% (active),,,
COC1CC(OC2C(C)OC(OC3C(C)OC(OC4CCC5(C)C(=CCC6(O)C5CC(OC(=O)c5ccc(O)cc5)C5(C)C(O)(C(C)=O)CCC65O)C4)CC3OC)CC2OC)OC(C)C1O (centres undefined) (tested in a mixture with another compound),1%,68%,45.9%,8%,82% (active),39.1%,1%,89% (active),68.7%,6%,74% (active),60.5%,-3%,83% (active),55.1%,-7%,49%,48.6%
O=C(CC(=O)c1ccccc1)c1ccccc1.O=C(CC(=O)c1ccccc1)c1ccccc1.O=C(CC(=O)c1ccccc1)c1ccccc1.[Al],2%,-3%,19.7%,5%,4%,86.4% (active),5%,2%,43.6%,4%,3%,6.55%,0%,0%,20.4%,,,
CCc1c[c]([Hg][Cl])c(CC)c(CC)c1CC,5%,99% (active),99.4% (active),68%,99% (active),99.7% (active),40%,100% (active),99.7% (active),7%,99% (active),16.1%,35%,99% (active),98.6% (active),2%,90% (active),23.7%
Cc1nnc2n1-c1ccc(Cl)cc1C(c1ccccc1)=[N+]([O-])C2,4%,0%,-16.8%,-3%,-9%,-0.7%,1%,3%,3.05%,,,,-3%,-4%,-6.2%,1%,12%,64.7%
CC(C)(C)S.[Hg],68%,98% (active),99.5% (active),99% (active),98% (active),99.7% (active),98% (active),99% (active),99.7% (active),89% (active),99% (active),99.5% (active),75% (active),99% (active),99.5% (active),99% (active),99% (active),99.2% (active)
O=C([CH-]C(=O)c1ccccc1)c1ccccc1.O=C([CH-]C(=O)c1ccccc1)c1ccccc1.[Nd+3].[OH-].[OH3+],34%,34%,92.2% (active),11%,11%,93.7% (active),38%,38%,94.2% (active),36%,36%,92.2% (active),30%,30%,89.8% (active),,,
CCC1(O)C(=O)OCc2c1cc1n(c2=O)Cc2cc3cc4c(cc3nc2-1)OCO4 (centres undefined),97% (active),92% (active),86.6% (active),98% (active),96% (active),86.3% (active),97% (active),96% (active),85.2% (active),,,,93% (active),79% (active),92.7% (active),90% (active),91% (active),73% (active)
